# From PubChem BioAssay (Tox21)
# Values joined by “and” are separate entries in the source; they are usually repeats but may differ in a detail not shown here. Equal entries are not always repeated. Records with an inconclusive call do not appear. A call without a number means that no potency is given here. Where a structure was tested more than once in an assay, its records may differ in their call. Active and inactive are the calls of the source. Unless noted, calls follow the shape of the dose curve; as a rule, active = well fitted curve in the direction sought with a large enough effect in the repeat runs; inconclusive = weak or mixed curves; inactive = no such curve, though single readings can be large; an effect the other way counts as inactive or inconclusive.
# What was measured:
# [1] = target: Retinoic acid receptor RXR-alpha (Homo sapiens) (UniProt P19793); test: qHTS assay to identify small molecule agonists of the RXR signaling pathway (AID 1159527; calls by dose curve; also: nearly all actives have a fitted effect of over 35% in size)
# Method in brief: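 Agonist mode; 9-cis retinoic acid positive control. HEK 293T UAS-bla reporter cells, 2% charcoal-stripped FBS, 16 hr compound exposure at 37 C/5% CO2. LiveBLAzer B/G FRET substrate 2 hr RT; ex 405, em 460/530 nm.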
# [2] = qHTS assay to identify small molecule agonists of the RXR signaling pathway - cell viability counter screen (AID 1159529); also: series mostly up to about 77 µM; nearly all actives have a fitted effect of over 50% in size
# Method in brief: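 Luminescence from CellTiter-Glo (30 min, RT) measured viability in the same wells as the beta-lactamase reporter readout. Cells: GeneBLAzer RXR-alpha HEK 293T, 2% charcoal-stripped FBS. Compound exposure 16 hr, 37 C.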
# [3] = qHTS assay to identify small molecule antagonists of the retinoid acid receptor (RAR) signaling pathway - cell viability counter screen (AID 1159551); also: nearly all actives have a fitted effect of over 35% in size
# Method in brief: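 Cytotoxicity counter screen: ATP content quantified by CellTiter-Glo luminescence in C3RL4 cells treated 6 hr at 37 C with compound and retinol (1 uM final). Cells plated at 1,000/well and cultured overnight before dosing.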
# [4] = qHTS assay to identify small molecule agonists of the retinoic acid receptor (RAR) signaling pathway (AID 1159553); also: potency is read from the fitted curve at half-maximal effect
# Method in brief: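 Luminescence was measured 30 min after luciferase reagent addition at room temperature. Before that, C3RL4 reporter cells (1,000 per well, plated overnight) were treated with compound for 6 hr at 37 C and 5% CO2.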
# [5] = qHTS assay to identify small molecule antagonists of the estrogen related receptor (ERR) signaling pathway from Tox21 library - cell viability counter screen (AID 1224834); also: nearly all actives have a fitted effect of over 30% in size; also: potency is read from the fitted curve at half-maximal effect
# Method in brief: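 CellTiter-Fluor fluorescence, read after 30 min at 37 C, measures viability of ERR cells. Cells plated at 2,000/well and incubated 6 h before pin-tool compound addition, then exposed 17.5 hours at 37 C.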
# [6] = qHTS assay to identify small molecule agonists of the constitutive androstane receptor (CAR) signaling pathway - cell viability counter screen (AID 1224836); also: series mostly up to about 92 µM; nearly all actives have a fitted effect of over 45% in size
# Method in brief: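 Viability read-out: CellTiter-Fluor fluorescence after 23 h compound exposure at 37 C/5% CO2 in double-stable HepG2-CYP2B6-hCAR cells, with PK11195 present at 0.75 uM final; compounds tested in 15-point titration.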
# [7] = qHTS assay to identify small molecule antagonists of the constitutive androstane receptor (CAR) signaling pathway - cell viability counter screen (AID 1224837); also: series mostly up to about 92 µM; nearly all actives have a fitted effect of over 45% in size
# Method in brief: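 Cytotoxicity counter-screen: CellTiter-Fluor fluorescence after 23 h compound exposure (15-point qHTS) in double-stable HepG2-CYP2B6-hCAR cells, with 50 nM CITCO added.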
# [8] = target: Nuclear receptor subfamily 1 group I member 3 (Homo sapiens) (UniProt Q14994); test: qHTS assay to identify small molecule antagonists of the constitutive androstane receptor (CAR) signaling pathway (AID 1224838);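 also: HepG2 cells stably expressing hCAR with CYP2B6 luciferase reporter stimulated by CITCO; nearly all actives have a fitted effect of over 40% in size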
# Method in brief: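 Antagonism measured as luciferase signal (ONE-Glo, 30 min, room temperature) in CAR-stimulated cells: HepG2-CYP2B6-hCAR double-stable line exposed 24 hr at 37 C to compound in a 15-point series plus 50 nM CITCO.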
# [9] = target: Nuclear receptor subfamily 1 group I member 3 (Homo sapiens) (UniProt Q14994); test: qHTS assay to identify small molecule agonists of the constitutive androstane receptor (CAR) signaling pathway (AID 1224839); also: potency is read from the fitted curve at half-maximal effect; nearly all actives have a fitted effect of over 15% in size
# Method in brief: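 Luminescence read-out (ONE-Glo, 30 min, room temperature) from double-stable HepG2-CYP2B6-hCAR cells exposed 24 h to 15-point compound series in presence of 0.75 uM PK11195 final.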
# [10] = qHTS assay to identify small molecule antagonists of the estrogen related receptor signaling pathway with the pleiotropic PPARgamma coactivator (PGC) from Tox21 10K library - cell viability counter screen (AID 1224840; active = well fitted cell-killing curve with a large enough effect in the repeat runs, not every such curve was filed as active; also: nearly all actives have a fitted effect of over 40% in size)
# Method in brief: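 Counter-screen for cytotoxicity: after 17.5 h compound exposure at 37 C, CellTiter-Fluor reagent added to PGC/ERR cells for 30 min and fluorescence read. Cells were seeded at 2,000 per well 6 h before dosing.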
# [11] = target: Luciferin 4-monooxygenase (Photinus pyralis) (UniProt P08659); test: qHTS assay to identify small molecule inhibitors of firefly luciferase (AID 1224835); also: nearly all actives have a fitted effect of over 25% in size; also: potency is read from the fitted curve at half-maximal effect
# Method in brief: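 Biochemical qHTS: compounds run as interplate titrations against purified firefly enzyme, with D-luciferin and ATP each at its KM concentration. Light output recorded by CCD imaging.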
# [12] = qHTS assay to identify small molecule antagonists of the estrogen related receptor signaling pathway with the pleiotropic PPARgamma coactivator (PGC) from Tox21 10K library (AID 1224841; call rule not given here; also: series mostly up to about 92 µM; actives are mostly falling curves and most rising ones were filed inactive; nearly all actives have a fitted effect of over 50% in size)
# Method in brief: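 Luminescence (One-Glo, 30 min at room temperature) after 18 h compound treatment at 37 C of PGC/ERR reporter cells plated at 2,000 cells/well and settled 6 h beforehand.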
# [13] = qHTS assay to identify small molecule agonists of the estrogen related receptor signaling pathway with the pleiotropic PPARgamma coactivator (PGC) from Tox21 10K library (AID 1224842); also: nearly all actives have a fitted effect of over 15% in size
# Method in brief: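 PGC/ERR reporter cell line, 2,000 cells per well, incubated 6 h at 37 C before 23 nL compound in DMSO was added. After 18 h at 37 C, One-Glo luminescence read following 30 min at room temperature.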
# Luciferin 4-monooxygenase (Photinus pyralis), sequence (P08659 whole entry, looked up): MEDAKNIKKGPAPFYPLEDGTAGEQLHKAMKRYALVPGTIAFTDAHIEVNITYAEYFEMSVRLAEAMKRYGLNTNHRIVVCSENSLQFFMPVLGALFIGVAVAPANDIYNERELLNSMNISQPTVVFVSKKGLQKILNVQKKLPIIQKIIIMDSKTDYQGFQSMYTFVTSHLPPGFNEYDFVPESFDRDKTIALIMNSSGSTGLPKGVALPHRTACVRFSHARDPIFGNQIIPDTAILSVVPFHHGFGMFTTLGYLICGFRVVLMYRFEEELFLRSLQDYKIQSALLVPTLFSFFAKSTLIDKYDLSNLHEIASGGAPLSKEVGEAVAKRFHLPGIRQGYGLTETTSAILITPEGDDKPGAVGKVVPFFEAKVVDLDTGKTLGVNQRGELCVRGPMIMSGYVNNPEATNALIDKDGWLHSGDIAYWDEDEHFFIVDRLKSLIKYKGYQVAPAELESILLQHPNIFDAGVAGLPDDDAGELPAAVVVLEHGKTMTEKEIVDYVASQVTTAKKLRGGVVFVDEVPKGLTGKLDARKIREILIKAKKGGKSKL
# Nuclear receptor subfamily 1 group I member 3 (Homo sapiens), sequence (Q14994 whole entry, looked up): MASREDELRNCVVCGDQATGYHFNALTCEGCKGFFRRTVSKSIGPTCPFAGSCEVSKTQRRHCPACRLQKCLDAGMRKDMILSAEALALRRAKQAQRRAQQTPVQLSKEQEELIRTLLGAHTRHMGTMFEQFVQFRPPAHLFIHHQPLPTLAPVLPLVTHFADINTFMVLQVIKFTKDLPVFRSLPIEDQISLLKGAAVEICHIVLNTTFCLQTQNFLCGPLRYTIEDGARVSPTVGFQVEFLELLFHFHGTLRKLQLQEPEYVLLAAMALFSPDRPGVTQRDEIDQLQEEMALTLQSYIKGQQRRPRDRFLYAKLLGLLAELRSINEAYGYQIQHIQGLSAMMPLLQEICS
# Retinoic acid receptor RXR-alpha (Homo sapiens), sequence (P19793 whole entry, looked up): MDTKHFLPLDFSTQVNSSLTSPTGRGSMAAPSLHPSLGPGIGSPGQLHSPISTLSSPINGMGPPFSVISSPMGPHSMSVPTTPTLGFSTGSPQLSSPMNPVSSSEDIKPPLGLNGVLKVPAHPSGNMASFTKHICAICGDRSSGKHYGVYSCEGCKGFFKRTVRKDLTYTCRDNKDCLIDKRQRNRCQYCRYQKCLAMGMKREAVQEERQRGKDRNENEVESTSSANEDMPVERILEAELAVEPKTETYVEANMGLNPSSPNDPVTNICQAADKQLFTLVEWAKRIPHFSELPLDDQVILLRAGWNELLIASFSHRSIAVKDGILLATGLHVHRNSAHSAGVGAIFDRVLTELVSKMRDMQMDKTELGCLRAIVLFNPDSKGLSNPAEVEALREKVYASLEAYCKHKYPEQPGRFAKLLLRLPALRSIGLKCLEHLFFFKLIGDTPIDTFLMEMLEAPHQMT
SMILES,Potency [1],outcome [2],outcome [3],Potency [4],Potency [5],Potency [6],Potency [7],Potency [8],Potency [9],Potency [10],Potency [11],Potency [12],Potency [13]
COP(=S)(OC)Oc1ccc(SC)c(C)c1,inactive,inactive,inactive,19.3 µM (active),inactive,inactive,inactive,inactive,60.4 µM (active) and 54.5 µM (active) and 23.7 µM (active),inactive,,,
COP(=S)(OC)SCN1C(=O)c2ccccc2C1=O,inactive,inactive,inactive,,inactive,inactive,inactive,,,inactive,71.5 µM (active) and 63.3 µM (active) and inactive,,
O=S(=O)(O)OOS(=O)(=O)O,inactive,inactive,inactive,,inactive,inactive,inactive,,,inactive,inactive,,
Nc1ncc([N+](=O)[O-])s1,inactive,inactive,inactive,inactive,49 µM (active) and inactive,inactive,inactive,,,inactive,inactive,inactive,inactive
CC(C)(C)C(=O)CCl,inactive,inactive,inactive,,inactive,inactive,inactive,,,inactive,inactive,inactive,inactive
